In the supplement of paper PMC10849652:
Targets with a hit are over-represented here; the source holds about 7,900 in all. About 0.6% of all pairs of compound and target were hits.

Columns and labels:
Assay in all cases: log2 fold change, soluble protein after heating vs DMSO (PISA); higher = thermal stabilisation; K562 cells, 10 uM, 30 min; active = over 0.2 and 3.5 SD of the protein, either way, in both replicates (recomputed)
saracatinib = compound: CN1CCN(CCOc2cc(OC3CCOCC3)c3c(Nc4c(Cl)ccc5c4OCO5)ncnc3c2)CC1 [saracatinib]
Outline: (§1)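 Thermal stability values are relative to control samples and come from duplicates. They are expressed as log2 fold changes. For measurement, K562 cells (2×10^6 cells/mL) received 10 μM compound for 30 min, and aliquots were heated for 3 min over 48°C-58°C, pooled, and extracted at 4°C in PBS with 0.5% NP-40. Soluble protein, the supernatant after 21,000xg for 90 min, was quantified by TMTpro 16plex LC-MS/MS with equalised channel sums.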

sotrastaurin = compound: CN1CCN(c2nc(C3=C(c4c[nH]c5ccccc45)C(=O)NC3=O)c3ccccc3n2)CC1 [sotrastaurin]
Outline: as §1

alvocidib = compound: CN1CC[C@H](c2c(O)cc(O)c3c(=O)cc(-c4ccccc4Cl)oc23)[C@H](O)C1 [alvocidib]
Outline: as §1

Tubastatin A = compound: CN1CCc2c(c3ccccc3n2Cc2ccc(C(=O)NO)cc2)C1 [Tubastatin A]
Outline: as §1

[1] = compound: CNC(=O)C1=CC=CC=C1NC2=NC(=NC=C2Cl)NC3=C(C=C(C=C3)N4CCOCC4)OC
Outline: as §1

defactinib = compound: CNC(=O)c1ccc(Nc2ncc(C(F)(F)F)c(NCc3nccnc3N(C)S(C)(=O)=O)n2)cc1 [defactinib]
Outline: as §1

rucaparib = compound: CNCc1ccc(-c2[nH]c3cc(F)cc4c3c2CCNC4=O)cc1 [rucaparib]
Outline: as §1

[2] = compound: CNc1nc(-c2ccc3c(N)n[nH]c3c2)cc(N2C[C@@H](C(=O)NC3CCCCC3)CC[C@H]2C)n1
Outline: as §1

encorafenib = compound: COC(=O)N[C@@H](C)CNc1nccc(-c2cn(C(C)C)nc2-c2cc(Cl)cc(NS(C)(=O)=O)c2F)n1 [encorafenib]
Outline: as §1

[3] = compound: COC(=O)[C@H](CCSC)NC(=O)C1=C(C=C(C=C1)NC[C@H](CS)N)C2=CC=CC=C2
Outline: as §1

[4] = compound: COC1=CC=C(C=C1)CN2C=CC3=C2C=C(C=C3)C(=O)NO
Outline: as §1

filanesib = compound: CON(C)C(=O)N1N=C(c2cc(F)ccc2F)S[C@@]1(CCCN)c1ccccc1 [filanesib]
Outline: as §1

zotarolimus = compound: CO[C@H]1C[C@@H]2CC[C@@H](C)[C@@](O)(O2)C(=O)C(=O)N2CCCC[C@H]2C(=O)O[C@H]([C@H](C)C[C@@H]2CC[C@H](n3cnnn3)[C@H](OC)C2)CC(=O)[C@H](C)/C=C(\C)[C@@H](O)[C@@H](OC)C(=O)[C@H](C)C[C@H](C)/C=C/C=C/C=C/1C [zotarolimus]
Outline: as §1

idasanutlin = compound: COc1cc(C(=O)O)ccc1NC(=O)[C@@H]1N[C@@H](CC(C)(C)C)[C@](C#N)(c2ccc(Cl)cc2F)[C@H]1c1cccc(Cl)c1F [idasanutlin]
Outline: as §1

alisertib = compound: COc1cc(Nc2ncc3c(n2)-c2ccc(Cl)cc2C(c2c(F)cccc2OC)=NC3)ccc1C(=O)O [alisertib]
Outline: as §1

[5] = compound: COc1cc2nc(-c3cc(F)ccc3O)nc(N[C@@H]3CNC[C@H]3C(C)(C)O)c2cc1OC
Outline: as §1

gefitinib = compound: COc1cc2ncnc(Nc3ccc(F)c(Cl)c3)c2cc1OCCCN1CCOCC1 [gefitinib]
Outline: as §1

[6] = compound: COc1cccc2cc(-c3nc([C@H]4CC[C@H](C(=O)O)CC4)n4ncnc(N)c34)[nH]c12
Outline: as §1

lapatinib = compound: CS(=O)(=O)CCNCc1ccc(-c2ccc3ncnc(Nc4ccc(OCc5cccc(F)c5)c(Cl)c4)c3c2)o1 [lapatinib]
Outline: as §1

pictilisib = compound: CS(=O)(=O)N1CCN(Cc2cc3nc(-c4cccc5[nH]ncc45)nc(N4CCOCC4)c3s2)CC1 [pictilisib]
Outline: as §1

Measured: log2 fold change

POTEI (UniProt P0CG38)
Sequence of UniProt P0CG38 (P0CG38 whole entry, looked up): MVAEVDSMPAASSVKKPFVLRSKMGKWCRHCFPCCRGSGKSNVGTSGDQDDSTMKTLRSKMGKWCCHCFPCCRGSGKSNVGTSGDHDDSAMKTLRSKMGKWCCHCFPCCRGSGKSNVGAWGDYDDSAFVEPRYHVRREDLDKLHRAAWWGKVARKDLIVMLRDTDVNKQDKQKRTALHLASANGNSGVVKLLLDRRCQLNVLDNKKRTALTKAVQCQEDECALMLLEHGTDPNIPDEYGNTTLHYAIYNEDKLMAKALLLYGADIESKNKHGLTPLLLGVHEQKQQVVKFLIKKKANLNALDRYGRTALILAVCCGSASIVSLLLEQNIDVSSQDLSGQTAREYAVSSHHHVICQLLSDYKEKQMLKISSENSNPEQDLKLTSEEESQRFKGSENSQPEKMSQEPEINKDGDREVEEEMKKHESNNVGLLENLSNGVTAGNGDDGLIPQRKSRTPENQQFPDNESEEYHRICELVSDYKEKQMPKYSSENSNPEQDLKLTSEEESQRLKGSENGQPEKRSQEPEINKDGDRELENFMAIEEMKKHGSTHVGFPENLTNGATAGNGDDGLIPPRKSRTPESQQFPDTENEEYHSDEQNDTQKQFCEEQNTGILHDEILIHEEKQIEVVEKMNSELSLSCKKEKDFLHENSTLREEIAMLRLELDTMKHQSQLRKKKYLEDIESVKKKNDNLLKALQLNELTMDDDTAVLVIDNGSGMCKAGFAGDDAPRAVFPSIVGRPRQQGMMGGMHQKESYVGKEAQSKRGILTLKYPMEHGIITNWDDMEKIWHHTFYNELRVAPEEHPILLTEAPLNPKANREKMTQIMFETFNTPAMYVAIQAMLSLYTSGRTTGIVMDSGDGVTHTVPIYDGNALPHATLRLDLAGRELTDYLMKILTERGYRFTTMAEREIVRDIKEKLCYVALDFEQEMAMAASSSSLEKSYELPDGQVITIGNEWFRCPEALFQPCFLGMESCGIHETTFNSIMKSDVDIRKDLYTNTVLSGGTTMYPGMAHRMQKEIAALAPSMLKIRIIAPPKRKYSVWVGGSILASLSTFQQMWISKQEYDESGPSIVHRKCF
inactive: saracatinib 0.108 | sotrastaurin 0.066 | alvocidib -0.038 | Tubastatin A -0.012 | [1] -0.02 | defactinib -0.026 | rucaparib -0.049 | [2] -0.014 | encorafenib -0.007 | [3] -0.016 | [4] 0.033 | filanesib 0.04 | zotarolimus 0.025 | idasanutlin -0.007 | alisertib 0.037 | [5] -0.003 | gefitinib 0.015 | [6] 0.067 | lapatinib -0.006 | pictilisib 0.012

PLCB3 (UniProt Q01970)
inactive: saracatinib -0.044 | sotrastaurin -0.039 | alvocidib -0.02 | Tubastatin A -0.027 | [1] 0.023 | defactinib -0.074 | rucaparib -0.015 | [2] -0.045 | encorafenib 0.004 | [3] -0.083 | [4] -0.004 | filanesib -0.118 | zotarolimus 0.007 | idasanutlin -0.044 | alisertib -0.05 | [5] -0.008 | gefitinib -0.003 | [6] 0.013 | lapatinib -0.028 | pictilisib 0.055

PCK2 (UniProt Q16822)
Sequence of UniProt Q16822 (Q16822 whole entry, looked up): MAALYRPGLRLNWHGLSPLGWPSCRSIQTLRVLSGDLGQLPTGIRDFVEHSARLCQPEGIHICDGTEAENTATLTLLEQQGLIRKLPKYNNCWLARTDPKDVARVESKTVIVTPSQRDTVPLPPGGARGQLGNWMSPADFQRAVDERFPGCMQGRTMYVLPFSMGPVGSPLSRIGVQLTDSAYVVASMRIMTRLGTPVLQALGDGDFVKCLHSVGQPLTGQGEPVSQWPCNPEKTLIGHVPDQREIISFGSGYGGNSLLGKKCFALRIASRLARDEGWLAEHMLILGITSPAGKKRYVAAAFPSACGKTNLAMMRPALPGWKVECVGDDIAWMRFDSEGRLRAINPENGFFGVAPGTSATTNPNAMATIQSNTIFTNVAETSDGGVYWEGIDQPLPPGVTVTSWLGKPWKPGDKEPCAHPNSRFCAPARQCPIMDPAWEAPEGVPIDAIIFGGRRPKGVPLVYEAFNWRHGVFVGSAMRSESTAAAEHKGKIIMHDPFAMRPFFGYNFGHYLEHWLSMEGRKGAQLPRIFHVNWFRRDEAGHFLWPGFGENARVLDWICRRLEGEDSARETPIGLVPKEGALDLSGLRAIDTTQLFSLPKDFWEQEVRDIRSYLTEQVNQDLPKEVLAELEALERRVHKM
inactive: saracatinib 0.021 | sotrastaurin -0.003 | alvocidib -0.113 | Tubastatin A -0.139 | [1] -0.006 | defactinib -0.048 | rucaparib -0.009 | [2] 0.015 | encorafenib -0.007 | [3] 0.01 | filanesib -0.007 | zotarolimus 0.045 | idasanutlin -0.044 | alisertib -0.035 | [5] 0.024 | gefitinib -0.025 | [6] 0.027 | lapatinib -0.045 | pictilisib 0.011
active: [4] -0.339

PUF60 (UniProt Q9UHX1)
Sequence of UniProt Q9UHX1 (Q9UHX1 whole entry, looked up): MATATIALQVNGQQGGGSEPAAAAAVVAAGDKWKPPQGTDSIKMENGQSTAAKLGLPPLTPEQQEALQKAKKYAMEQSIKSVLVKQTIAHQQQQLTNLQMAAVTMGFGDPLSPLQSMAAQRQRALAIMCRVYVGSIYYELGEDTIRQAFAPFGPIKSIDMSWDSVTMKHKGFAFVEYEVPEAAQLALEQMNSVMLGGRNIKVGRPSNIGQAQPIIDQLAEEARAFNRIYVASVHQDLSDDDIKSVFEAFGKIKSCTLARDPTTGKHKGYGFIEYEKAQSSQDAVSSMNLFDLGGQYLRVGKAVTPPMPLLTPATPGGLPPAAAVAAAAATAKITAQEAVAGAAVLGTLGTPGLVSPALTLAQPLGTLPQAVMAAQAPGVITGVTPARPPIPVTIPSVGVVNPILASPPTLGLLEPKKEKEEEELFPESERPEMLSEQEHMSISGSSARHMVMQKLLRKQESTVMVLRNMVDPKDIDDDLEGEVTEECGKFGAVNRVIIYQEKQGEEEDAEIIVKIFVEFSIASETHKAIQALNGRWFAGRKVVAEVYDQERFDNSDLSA
inactive: saracatinib 0 | sotrastaurin -0.035 | alvocidib -0.138 | Tubastatin A 0.048 | [1] -0.197 | defactinib -0.173 | rucaparib -0.003 | [2] -0.007 | encorafenib 0.049 | [3] -0.012 | [4] 0.007 | filanesib 0.087 | zotarolimus 0.026 | idasanutlin 0.022 | alisertib -0.05 | [5] -0.028 | gefitinib 0.014 | [6] 0.008 | lapatinib 0.063 | pictilisib 0

PPP1R35 (UniProt Q8TAP8)
Sequence of UniProt Q8TAP8 (Q8TAP8 whole entry, looked up): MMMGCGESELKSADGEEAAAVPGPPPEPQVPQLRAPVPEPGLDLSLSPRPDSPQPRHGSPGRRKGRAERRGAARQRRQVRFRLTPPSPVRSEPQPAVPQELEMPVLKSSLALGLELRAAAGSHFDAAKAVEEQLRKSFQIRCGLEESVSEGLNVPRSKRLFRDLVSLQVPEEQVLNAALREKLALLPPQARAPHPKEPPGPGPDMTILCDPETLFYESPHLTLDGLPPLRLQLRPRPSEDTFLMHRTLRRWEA
inactive: saracatinib 0.034 | sotrastaurin -0.011 | alvocidib -0.03 | Tubastatin A 0.035 | [1] -0.029 | defactinib -0.007 | rucaparib 0.019 | [2] -0.109 | encorafenib 0.072 | [3] 0.052 | [4] 0.003 | filanesib 0.026 | zotarolimus -0.004 | idasanutlin 0.196 | alisertib -0.003 | [5] -0.125 | gefitinib 0.027 | [6] 0.083 | lapatinib 0.011 | pictilisib -0.068

PIKFYVE (UniProt Q9Y2I7)
inactive: saracatinib -0.001 | sotrastaurin -0.081 | alvocidib -0.175 | Tubastatin A -0.032 | [1] 0.009 | defactinib -0.033 | rucaparib 0.068 | [2] -0.106 | encorafenib 0.099 | [3] -0.025 | [4] 0.03 | filanesib -0.036 | zotarolimus -0.074 | idasanutlin -0.096 | alisertib 0.016 | [5] -0.037 | gefitinib -0.308 | [6] -0.044 | lapatinib -0.098 | pictilisib -0.047

PPP1R12A (UniProt O14974)
active: [5] -0.658
inactive: saracatinib -0.048 | sotrastaurin -0.054 | alvocidib -0.187 | Tubastatin A 0.01 | [1] -0.052 | defactinib -0.187 | rucaparib -0.012 | [2] -0.197 | encorafenib 0.057 | [3] -0.043 | [4] 0.003 | filanesib 0.064 | zotarolimus 0.048 | idasanutlin 0.041 | alisertib 0.028 | gefitinib 0.009 | [6] -0.006 | lapatinib 0.036 | pictilisib 0.005

PXK (UniProt Q7Z7A4)
inactive: saracatinib -0.023 | sotrastaurin 0.004 | alvocidib -0.055 | Tubastatin A -0.033 | [1] 0.03 | defactinib -0.025 | rucaparib -0.027 | [2] -0.007 | encorafenib 0.08 | [3] -0.048 | [4] 0.105 | filanesib -0.005 | zotarolimus 0.021 | idasanutlin -0.035 | alisertib -0.057 | [5] 0.069 | gefitinib -0.001 | [6] 0.015 | lapatinib 0.03 | pictilisib 0.127

POLR2D (UniProt O15514)
inactive: saracatinib 0.064 | sotrastaurin 0.015 | alvocidib 0.22 | Tubastatin A -0.064 | [1] -0.114 | defactinib 0.165 | rucaparib 0.056 | [2] 0.026 | encorafenib 0.003 | [3] -0.038 | [4] 0.02 | filanesib 0.009 | zotarolimus -0.029 | idasanutlin -0.083 | alisertib -0.159 | [5] -0.021 | gefitinib -0.001 | [6] 0.043 | lapatinib 0.017 | pictilisib -0.026

POLA2 (UniProt Q14181)
inactive: saracatinib 0.035 | sotrastaurin -0.055 | alvocidib -0.15 | Tubastatin A 0.051 | [1] 0.096 | defactinib -0.254 | rucaparib -0.125 | [2] 0.039 | encorafenib 0.06 | [3] -0.038 | [4] 0.086 | filanesib -0.001 | zotarolimus 0.015 | idasanutlin -0.02 | alisertib 0.005 | [5] 0.046 | gefitinib 0 | [6] -0.015 | lapatinib 0.018 | pictilisib 0.051

POLR2B (UniProt P30876)
active: alvocidib 0.254
inactive: saracatinib -0.071 | sotrastaurin -0.032 | Tubastatin A -0.01 | [1] -0.016 | defactinib 0.173 | rucaparib 0.174 | [2] -0.012 | encorafenib 0.056 | [3] -0.044 | [4] 0.034 | filanesib 0.031 | zotarolimus -0.012 | idasanutlin -0.039 | alisertib -0.057 | [5] 0.214 | gefitinib 0.064 | [6] 0.007 | lapatinib -0.018 | pictilisib 0.076

PTPN12 (UniProt Q05209)
Sequence of UniProt Q05209 (Q05209 whole entry, looked up): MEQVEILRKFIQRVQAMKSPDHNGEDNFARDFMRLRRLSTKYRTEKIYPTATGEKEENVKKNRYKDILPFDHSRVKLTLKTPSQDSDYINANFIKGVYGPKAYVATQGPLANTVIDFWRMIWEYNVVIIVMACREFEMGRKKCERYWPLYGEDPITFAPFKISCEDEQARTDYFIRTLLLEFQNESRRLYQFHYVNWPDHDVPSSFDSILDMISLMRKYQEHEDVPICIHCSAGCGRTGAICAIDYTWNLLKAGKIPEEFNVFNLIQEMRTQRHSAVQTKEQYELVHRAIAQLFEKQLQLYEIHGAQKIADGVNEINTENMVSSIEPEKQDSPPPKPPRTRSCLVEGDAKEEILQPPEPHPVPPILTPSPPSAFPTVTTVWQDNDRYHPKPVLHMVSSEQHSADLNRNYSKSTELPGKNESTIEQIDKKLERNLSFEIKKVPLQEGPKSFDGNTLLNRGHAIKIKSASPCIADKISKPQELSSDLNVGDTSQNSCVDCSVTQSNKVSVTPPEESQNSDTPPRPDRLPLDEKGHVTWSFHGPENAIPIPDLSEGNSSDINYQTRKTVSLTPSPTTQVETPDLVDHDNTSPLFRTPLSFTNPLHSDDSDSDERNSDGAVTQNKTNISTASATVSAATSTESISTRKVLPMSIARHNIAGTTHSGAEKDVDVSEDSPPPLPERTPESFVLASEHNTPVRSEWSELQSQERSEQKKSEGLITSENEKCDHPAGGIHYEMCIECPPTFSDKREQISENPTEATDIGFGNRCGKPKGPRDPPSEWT
inactive: saracatinib 0.085 | sotrastaurin -0.148 | alvocidib 0.007 | Tubastatin A 0.064 | [1] 0.063 | defactinib 0.006 | rucaparib 0.047 | [2] -0.04 | encorafenib 0.076 | [3] -0.088 | [4] -0.024 | filanesib 0.04 | zotarolimus 0.041 | idasanutlin -0.021 | alisertib -0.06 | [5] 0.053 | gefitinib 0.025 | [6] -0.132 | lapatinib 0.039 | pictilisib 0.012

PMPCA (UniProt Q10713)
Sequence of UniProt Q10713 (Q10713 whole entry, looked up): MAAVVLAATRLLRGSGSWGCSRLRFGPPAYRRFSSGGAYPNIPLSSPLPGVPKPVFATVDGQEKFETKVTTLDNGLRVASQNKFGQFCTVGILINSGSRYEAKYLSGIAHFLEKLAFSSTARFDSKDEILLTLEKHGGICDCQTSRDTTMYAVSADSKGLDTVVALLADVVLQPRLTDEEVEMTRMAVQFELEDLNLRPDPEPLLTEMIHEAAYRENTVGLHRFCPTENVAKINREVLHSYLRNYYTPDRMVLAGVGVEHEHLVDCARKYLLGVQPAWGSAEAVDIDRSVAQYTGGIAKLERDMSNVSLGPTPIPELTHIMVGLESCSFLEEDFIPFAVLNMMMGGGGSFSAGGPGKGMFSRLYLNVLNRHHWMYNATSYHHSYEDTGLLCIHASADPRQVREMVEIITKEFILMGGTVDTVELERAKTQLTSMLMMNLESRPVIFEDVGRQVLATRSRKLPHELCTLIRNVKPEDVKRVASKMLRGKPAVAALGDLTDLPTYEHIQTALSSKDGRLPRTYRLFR
inactive: saracatinib -0.026 | sotrastaurin -0.007 | alvocidib -0.101 | Tubastatin A -0.007 | [1] 0.007 | defactinib -0.086 | rucaparib -0.022 | [2] 0.052 | encorafenib -0.027 | [3] -0.022 | [4] -0.041 | filanesib 0.013 | zotarolimus 0.035 | idasanutlin -0.1 | alisertib -0.089 | [5] -0.02 | gefitinib 0.043 | [6] 0.009 | lapatinib -0.023 | pictilisib 0.018

PRMT7 (UniProt Q9NVM4)
Sequence of UniProt Q9NVM4 (Q9NVM4 whole entry, looked up): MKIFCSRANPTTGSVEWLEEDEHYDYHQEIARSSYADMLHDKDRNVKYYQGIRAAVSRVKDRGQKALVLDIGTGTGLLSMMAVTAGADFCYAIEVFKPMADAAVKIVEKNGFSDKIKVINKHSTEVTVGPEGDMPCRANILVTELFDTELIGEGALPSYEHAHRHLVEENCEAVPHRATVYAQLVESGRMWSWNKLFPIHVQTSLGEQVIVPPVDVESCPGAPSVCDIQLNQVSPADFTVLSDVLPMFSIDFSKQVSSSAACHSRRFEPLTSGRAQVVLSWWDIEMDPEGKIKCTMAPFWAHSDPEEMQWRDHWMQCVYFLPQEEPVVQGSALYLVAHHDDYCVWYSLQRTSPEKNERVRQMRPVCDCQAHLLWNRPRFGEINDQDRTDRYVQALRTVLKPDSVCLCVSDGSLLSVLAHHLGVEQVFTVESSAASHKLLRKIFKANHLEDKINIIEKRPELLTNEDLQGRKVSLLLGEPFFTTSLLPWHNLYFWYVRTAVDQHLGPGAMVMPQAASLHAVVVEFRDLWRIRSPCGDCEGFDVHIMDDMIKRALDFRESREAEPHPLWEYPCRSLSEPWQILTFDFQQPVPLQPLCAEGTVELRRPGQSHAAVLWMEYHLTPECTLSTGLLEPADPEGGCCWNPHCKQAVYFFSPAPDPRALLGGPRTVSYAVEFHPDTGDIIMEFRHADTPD
inactive: saracatinib -0.02 | sotrastaurin -0.124 | alvocidib -0.219 | Tubastatin A 0.088 | [1] 0.004 | defactinib -0.086 | rucaparib 0.008 | [2] 0.031 | encorafenib 0.112 | [3] -0.04 | [4] -0.174 | filanesib -0.072 | zotarolimus -0.008 | idasanutlin -0.004 | alisertib -0.073 | [5] -0.037 | gefitinib 0.05 | [6] -0.018 | lapatinib 0.026 | pictilisib -0.009

PCYT1A (UniProt P49585)
Sequence of UniProt P49585 (P49585 whole entry, looked up): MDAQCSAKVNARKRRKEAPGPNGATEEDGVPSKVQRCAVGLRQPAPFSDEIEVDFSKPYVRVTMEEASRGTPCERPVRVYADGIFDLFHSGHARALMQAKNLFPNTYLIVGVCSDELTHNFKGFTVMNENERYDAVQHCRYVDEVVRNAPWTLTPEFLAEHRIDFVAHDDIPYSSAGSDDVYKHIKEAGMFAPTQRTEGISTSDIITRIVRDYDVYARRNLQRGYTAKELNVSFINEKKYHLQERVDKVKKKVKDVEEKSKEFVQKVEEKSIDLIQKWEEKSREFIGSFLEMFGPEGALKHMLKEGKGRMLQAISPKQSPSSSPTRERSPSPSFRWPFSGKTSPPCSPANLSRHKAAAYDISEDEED
inactive: saracatinib -0.014 | sotrastaurin -0.105 | alvocidib -0.254 | Tubastatin A 0.013 | [1] 0.032 | defactinib -0.186 | rucaparib -0.127 | [2] -0.097 | encorafenib -0.001 | [3] -0.02 | [4] 0.006 | filanesib -0.005 | zotarolimus 0.035 | idasanutlin -0.015 | alisertib 0.025 | [5] -0.05 | gefitinib -0.012 | [6] -0.037 | lapatinib 0.018 | pictilisib 0.03

PYGB (UniProt P11216)
inactive: saracatinib 0.012 | sotrastaurin -0.142 | alvocidib 0.153 | Tubastatin A -0.003 | defactinib -0.091 | rucaparib -0.004 | [2] -0.042 | encorafenib 0.024 | [3] -0.009 | [4] -0.024 | filanesib 0.035 | zotarolimus -0.023 | idasanutlin -0.013 | alisertib -0.019 | gefitinib -0.037 | [6] 0.028 | lapatinib -0.223 | pictilisib -0.164
active: [1] -0.391 | [5] 0.237
